The test system of assay [1] is DLD1. Description: cell viability (CellTiter-Glo) relative to plate median (fraction of plate median); higher = more viable cells. Particulars: 5 µM; treatment time 24 h; reporter: 7TFP. Put shortly: (§1)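 Colorectal cancer cells stably transduced with lentiviral TCF/Wnt firefly luciferase reporters were seeded in 384-well plates and dosed 24 h later with library compounds at a final 5 µM for 24 h. Firefly luciferase or CellTiterGlo luminescence was then read on a Tecan F500 from parallel plates. Signals were normalised per well to the plate median without log transformation, additively in webcellHTS2, and averaged over two independent replicates.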
(In general: ATP-based viability assays read luminescence as a measure of living cells.)

The test system of assay [2] is HCT116. Described as above. As to conditions: 5 µM; treatment time 24 h; reporter: TCF4/Wnt. The procedure, abridged:
as §1

For assay [3], the system named is SW480. The description is as above. Particulars: 5 µM; treatment time 24 h; reporter: 7TFP. Put shortly:
as §1

Assay [4] relates to DLD1. Nature of the assay: TCF/Wnt firefly luciferase reporter signal relative to plate median (fraction of plate median); higher = higher Wnt reporter signal. As to conditions: 5 µM; treatment time 24 h; reporter: 7TFP. Put shortly:
as §1
For orientation: A reporter such as luciferase makes a cellular process visible.

Assay [5] has as its system SW480. The assay is described as above. As to conditions: 5 µM; treatment time 24 h; reporter: 7TFP. Put shortly:
as §1

Structures are written as SMILES. “And” between values parts separate entries of the source, which are not always exact repeats. Equal values may be shown once. ± gives the standard deviation of the averaged measurements.

Turning to `Nc1nccs1`, the cell viability in assay [1] was 0.985 ± 0.079; in assay [2], 1 ± 0.14; in assay [3], 1.02 ± 0.033. Also, the “TCF/Wnt firefly luciferase reporter signal” value in assay [4] is 1.06 ± 0.13; in assay [5], 0.986 ± 0.021.

For `C=CC1=C(C(=O)O)N2C(=O)[C@@H](NC(=O)/C(=N\O)c3csc(N)n3)[C@H]2SC1`, the cell viability is 0.911 ± 0.11 in assay [1], 1.04 ± 0.1 in assay [2] and 0.963 ± 0.025 in assay [3]. For the same molecule, the “TCF/Wnt firefly luciferase reporter signal” value in assay [4] is 0.941 ± 0.052; in assay [5], 0.969 ± 0.072.

Take `CC(=O)S[C@@H]1CC2=CC(=O)CC[C@]2(C)[C@H]2CC[C@@]3(C)[C@@H](CC[C@@]34CCC(=O)O4)[C@H]12`: the results for the cell viability in assay [1], in assay [2] and in assay [3] were 1.11 ± 0.014, 0.97 ± 0.04 and 1.06 ± 0.064, respectively. Also, the “TCF/Wnt firefly luciferase reporter signal” value was 0.878 ± 0.15 in assay [4] and 0.955 ± 0.016 in assay [5].

For `C=C[C@@H](C1=CC(=O)C(OC)=C(OC)C1=O)c1ccccc1`, the cell viability in assay [1] is 0.903 ± 0.0057; in assay [2], 0.856 ± 0.11; in assay [3] it was 1.08 ± 0.014. Besides, the “TCF/Wnt firefly luciferase reporter signal” value in assay [4] was 0.712 ± 0.033; in assay [5], 0.907 ± 0.023.

Take `CC[C@@H]1C(=O)OC[C@@H]1Cc1cncn1C`: the cell viability in assay [1] turned out to be 1.015 ± 0.0071; in assay [2] it was 0.953 ± 0.067; in assay [3] it was 0.992 ± 0.012. Besides, the “TCF/Wnt firefly luciferase reporter signal” value in assay [4] stood at 1.18 ± 0.05; in assay [5] it was 1.16 ± 0.16.

In the case of `O=S(=O)(O)CCS`, the cell viability in assay [1] came to 1.01 ± 0.058; in assay [2], 1.06 ± 0.014; in assay [3], 1.02 ± 0.054. Also, the “TCF/Wnt firefly luciferase reporter signal” value in assay [4] turned out to be 1.01 ± 0.19; in assay [5], 1.1 ± 0.028.

In the case of `C[N+]1(CCCCC[N+]2(C)CCCC2)CCCC1`, the cell viability in assay [1] is 0.998 ± 0.018; in assay [2], 1.01 ± 0.039; in assay [3], 0.995 ± 0.064. Moreover, the figures for the “TCF/Wnt firefly luciferase reporter signal” value in assay [4] and in assay [5] were 0.888 ± 0.21 and 0.98 ± 0.071, respectively.

As to `CC1=C(/C=C/C(C)=C/C=C/C(C)=C\C(=O)O)C(C)(C)CCC1`, the cell viability in assay [1] was determined as 1.02 ± 0.05; in assay [2], 0.949 ± 0.1; in assay [3], 0.967 ± 0.012. In addition, the “TCF/Wnt firefly luciferase reporter signal” value in assay [4] stood at 0.827 ± 0.097; in assay [5], 0.872 ± 0.044.

As to `COc1ccc(-c2cc(=O)c3ccccc3o2)cc1OC`, the cell viability in assay [1] turned out to be 1.07 ± 0.05; in assay [2], 1.01; in assay [3] it was 1.06 ± 0.057. The “TCF/Wnt firefly luciferase reporter signal” value in assay [4] was 0.906 ± 0.0099; in assay [5], 1.03 ± 0.035.

For the molecule `CCCCNc1ccc(C(=O)OCCN(C)C)cc1`, the values for the cell viability in assay [1], in assay [2] and in assay [3] were 1.04 ± 0.042, 1.12 ± 0.085 and 1.02 ± 0.035, respectively. For the same molecule, the “TCF/Wnt firefly luciferase reporter signal” value in assay [4] was 1.1 ± 0.035; in assay [5], 0.973 ± 0.0085.

As to `O=c1c2ccccc2oc2ccccc12`, the cell viability in assay [1] came out at 0.986 ± 0.016; in assay [2] it was 0.98 ± 0.043; in assay [3] it was 0.98 ± 0.029. For the same molecule, the figures for the “TCF/Wnt firefly luciferase reporter signal” value in assay [4] and in assay [5] were 0.985 ± 0.036 and 0.916 ± 0.03, respectively.

Turning to `CC(C)C[C@H]1NC(=O)[C@@H](NC(=O)c2ncccc2O)[C@@H](C)OC(=O)[C@H](c2ccccc2)N(C)C(=O)[C@H](C)NC(=O)[C@H]([C@@H](C)C(C)C)N(C)C(=O)CN(C)C(=O)[C@H]2C[C@@H](O)CN2C1=O` [Viridogrisein], the results for the cell viability in assay [1], in assay [2] and in assay [3] were 1.04 ± 0.11, 0.954 ± 0.066 and 0.971 ± 0.11, respectively. Also, the figures for the “TCF/Wnt firefly luciferase reporter signal” value in assay [4] and in assay [5] were 1.12 ± 0.021 and 0.999 ± 0.073, respectively.

On to `CC[C@H](C)C(=O)O[C@H]1C[C@H](O)C=C2C=C[C@H](C)[C@H](CC[C@@H](O)C[C@@H](O)CC(=O)O)[C@H]21`, for which the values for the cell viability in assay [1], in assay [2] and in assay [3] were 1.03 ± 0.014, 1.02 ± 0.028 and 0.989 ± 0.0028, respectively. Also, the figures for the “TCF/Wnt firefly luciferase reporter signal” value in assay [4] and in assay [5] were 1.04 ± 0.076 and 0.928 ± 0.16, respectively.

With `CC(=O)OC[C@@]1(O)C[C@@]23CC[C@@H]4c5ccoc5CC[C@@]4(C)[C@@H]2CC[C@@H]1C3`, the cell viability turned out to be 1.02 ± 0.028 in assay [1], 1.05 ± 0.042 in assay [2] and 1.02 in assay [3]. Also, the figures for the “TCF/Wnt firefly luciferase reporter signal” value in assay [4] and in assay [5] were 1.08 ± 0.16 and 1.16 ± 0.057, respectively.

For `CCN1CCN(c2cc3c(cc2F)c(=O)c(C(=O)O)cn3C2CC2)CC1`, the values for the cell viability in assay [1], in assay [2] and in assay [3] were 1.01 ± 0.05, 0.907 ± 0.038 and 0.921 ± 0.03, respectively. The entries for the “TCF/Wnt firefly luciferase reporter signal” value in assay [4] and in assay [5] were 1.05 ± 0.074 and 0.9395 ± 0.005, respectively.

Take `OC(CCN1CCCC1)(c1ccccc1)C1CCCCC1` (stereo not given): the cell viability worked out at 1.03 in assay [1], 1.01 ± 0.043 in assay [2] and 1.03 ± 0.054 in assay [3]. For the same molecule, the “TCF/Wnt firefly luciferase reporter signal” value in assay [4] came out at 1.12 ± 0.15; in assay [5], 0.981 ± 0.017.

On to `CCOc1nc2cccc(C(=O)OC(C)OC(=O)OC3CCCCC3)c2n1Cc1ccc(-c2ccccc2-c2nn[nH]n2)cc1` (stereo not given), for which the figures for the cell viability in assay [1], in assay [2] and in assay [3] were 0.864 ± 0.052, 0.959 ± 0.042 and 1.045 ± 0.0071, respectively. Also, the “TCF/Wnt firefly luciferase reporter signal” value in assay [4] turned out to be 1.06 ± 0.2; in assay [5], 1.07 ± 0.064.

For the molecule `OCC(O)C(O)C(O)C(O)C(O)CO` (stereo not given), the cell viability in assay [1] amounted to 1.05 ± 0.042; in assay [2], 1.035 ± 0.0071; in assay [3] it was 0.986 ± 0.049. Besides, the results for the “TCF/Wnt firefly luciferase reporter signal” value in assay [4] and in assay [5] were 0.9515 ± 0.005 and 1.02 ± 0.091, respectively.

For the molecule `CCOc1ccc(C(=O)c2cc(O)c(OC)c(OC)c2O)cc1`, the cell viability in assay [1] is 0.982 ± 0.054; in assay [2], 0.925 ± 0.11; in assay [3], 0.9935 ± 0.0021. In addition, the “TCF/Wnt firefly luciferase reporter signal” value in assay [4] amounted to 1.09; in assay [5], 0.948 ± 0.062.

On to `Nc1ccc(S(=O)(=O)Nc2nccs2)cc1`, for which the figures for the cell viability in assay [1], in assay [2] and in assay [3] were 1.01 ± 0.031, 0.911 ± 0.028 and 1.065 ± 0.0071, respectively. The “TCF/Wnt firefly luciferase reporter signal” value in assay [4] stood at 0.999 ± 0.072; in assay [5], 1.055 ± 0.0071.

Take `O=C(O)CCCc1ccccc1`: the cell viability in assay [1] was 1.03 and 0.95; in assay [2] it was 0.968 and 0.85; in assay [3] it was 0.993 and 1. The “TCF/Wnt firefly luciferase reporter signal” value was 1.15 and 1.08 in assay [4]; 1.01 and 1.04 in assay [5].

Take `CCCN(CCC)CCc1cccc2c1CC(=O)N2`: the figures for the cell viability in assay [1], in assay [2] and in assay [3] were 1.02 ± 0.059, 1.08 ± 0.014 and 1.01 ± 0.044, respectively. The “TCF/Wnt firefly luciferase reporter signal” value in assay [4] is 1.18 ± 0.092; in assay [5] it was 1.07 ± 0.028.

For `COc1ccc(-c2coc3c(OC)c(OC)cc(O)c3c2=O)cc1`, the cell viability amounted to 1.01 ± 0.017 in assay [1], 1.07 ± 0.014 in assay [2] and 0.995 ± 0.021 in assay [3]. In addition, the “TCF/Wnt firefly luciferase reporter signal” value was determined as 1.08 ± 0.064 in assay [4] and 0.98 ± 0.042 in assay [5].

Turning to `CC(C)=CCC[C@@H](C)[C@H]1CC[C@@]2(C)C3=C(CC[C@]12C)[C@@]1(C)CC[C@H](O)C(C)(C)[C@@H]1CC3`, the cell viability was determined as 1 ± 0.029 in assay [1], 1.01 ± 0.12 in assay [2] and 0.994 ± 0.0085 in assay [3]. Besides, the “TCF/Wnt firefly luciferase reporter signal” value in assay [4] came out at 0.952 ± 0.023; in assay [5] it was 0.83 ± 0.05.

`CN1CCN(C2=Nc3ccccc3Oc3ccc(Cl)cc32)CC1`: the cell viability was found to be 0.901 ± 0.22 in assay [1], 0.971 ± 0.055 in assay [2] and 0.927 ± 0.0028 in assay [3]. The “TCF/Wnt firefly luciferase reporter signal” value in assay [4] was determined as 0.898 ± 0.21; in assay [5], 0.89 ± 0.12.

Take `COC(=O)[C@@H]1[C@H]2C[C@H]3c4[nH]c5ccccc5c4CCN3C[C@@H]2CC[C@@H]1O`: the cell viability came to 0.964 ± 0.033 in assay [1], 1.08 ± 0.13 in assay [2] and 1.005 ± 0.0071 in assay [3]. The “TCF/Wnt firefly luciferase reporter signal” value was found to be 0.919 ± 0.16 in assay [4] and 0.9165 ± 0.0021 in assay [5].

Regarding `COC(=O)Nc1nc2cc([S+]([O-])c3ccccc3)ccc2[nH]1` (stereo not given), the results for the cell viability in assay [1], in assay [2] and in assay [3] were 0.921 ± 0.093, 0.869 ± 0.054 and 1.01 ± 0.08, respectively. For the same molecule, the “TCF/Wnt firefly luciferase reporter signal” value in assay [4] came out at 0.983 ± 0.052; in assay [5] it was 0.885 ± 0.12.

Regarding `CCN(CC)CCNc1ccc(CO)c2sc3ccccc3c(=O)c12`, the cell viability in assay [1] is 1.1 ± 0.028; in assay [2] it was 1.02 ± 0.014; in assay [3], 0.995 ± 0.0057. Moreover, the results for the “TCF/Wnt firefly luciferase reporter signal” value in assay [4] and in assay [5] were 1.16 ± 0.18 and 0.988 ± 0.1, respectively.

For `CCCc1cc(OC)c2c(c1)OCO2`, the cell viability in assay [1] turned out to be 0.961 ± 0.11; in assay [2], 0.939 ± 0.014; in assay [3] it was 0.976 ± 0.049. Also, the “TCF/Wnt firefly luciferase reporter signal” value in assay [4] was found to be 0.958 ± 0.034; in assay [5] it was 0.964 ± 0.065.

Consider `Nc1cc(N2CCCCC2)nc(N)[n+]1[O-]`, for which the cell viability in assay [1] came to 1.01 ± 0.047; in assay [2], 0.972 ± 0.054; in assay [3], 1 ± 0.04. The “TCF/Wnt firefly luciferase reporter signal” value in assay [4] was 1.04 ± 0.11; in assay [5], 0.943 ± 0.062.
